Assay results as given in PubChem BioAssay (NCI).
The panel holds about 83,000 compounds, 20% with a hit somewhere; the sample as a whole holds those more often.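 Cells were grown in 96-well plates and exposed to the test compound at a single concentration for 48 hours; results are reported as percent growth, with values below 10 considered active.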 Activity calls are given as the source filed them.

Assays:
Test in all cases: NCI-60 one-dose screen, 48 h (100 = growth as untreated, 0 = no growth, -100 = all killed)
Details in all cases: 10 µM unless noted
NCI-H23 lung = system: NCI-H23 lung
NCI-H226 lung = system: NCI-H226 lung
NCI-H322M lung = system: NCI-H322M lung
HOP-62 NSCLC = system: HOP-62 NSCLC
NCI-H460 lung = system: NCI-H460 lung
HOP-92 NSCLC = system: HOP-92 NSCLC
NCI-H522 lung = system: NCI-H522 lung
A549/ATCC NSCLC = system: A549/ATCC NSCLC
786-0 renal = system: 786-0 renal
COLO 205 colon = system: COLO 205 colon
DU-145 prostate = system: DU-145 prostate
MALME-3M melanoma = system: MALME-3M melanoma
MDA-MB-231 breast = system: MDA-MB-231 breast
SF-268 CNS = system: SF-268 CNS
SF-295 CNS = system: SF-295 CNS
SF-539 CNS = system: SF-539 CNS
M14 melanoma = system: M14 melanoma
RXF 393 renal = system: RXF 393 renal
UACC-257 melanoma = system: UACC-257 melanoma

## Oc1ccc(N=Cc2ccccc2O)cc1
NCI-H23 lung
  growth: 92.3% (inactive)
NCI-H226 lung
  growth: 113% (inactive)
NCI-H322M lung
  growth: 90.6% (inactive)
HOP-62 NSCLC
  growth: 93.6% (inactive)
NCI-H460 lung
  growth: 96.4% (inactive)
HOP-92 NSCLC
  growth: 75.3% (inactive)
NCI-H522 lung
  growth: 81.3% (inactive)
A549/ATCC NSCLC
  growth: 101% (inactive)
786-0 renal
  growth: 93.4% (inactive)
COLO 205 colon
  growth: 120% (inactive)
DU-145 prostate
  growth: 103% (inactive)
MALME-3M melanoma
  growth: 73.6% (inactive)
MDA-MB-231 breast
  growth: 99.7% (inactive)
SF-268 CNS
  growth: 93.4% (inactive)
SF-295 CNS
  growth: 107% (inactive)
SF-539 CNS
  growth: 79.9% (inactive)
M14 melanoma
  growth: 94.2% (inactive)

## O=C(Cc1ccc(/C=C/C(=O)c2ncc[nH]2)cc1)Nc1ccccc1
NCI-H23 lung
  growth: 39.8% (inactive)
NCI-H226 lung
  growth: 87.7% (inactive)
NCI-H322M lung
  growth: 67.4% (inactive)
HOP-62 NSCLC
  growth: 49.9% (inactive)
NCI-H460 lung
  growth: 11.7% (inactive)
HOP-92 NSCLC
  growth: 83.6% (inactive)
NCI-H522 lung
  growth: 31.2% (inactive)
A549/ATCC NSCLC
  growth: 57.2% (inactive)
786-0 renal
  growth: 32.8% (inactive)
COLO 205 colon
  growth: 45.5% (inactive)
DU-145 prostate
  growth: 17.8% (inactive)
MALME-3M melanoma
  growth: 98.2% (inactive)
MDA-MB-231 breast
  growth: 70.7% (inactive)
RXF 393 renal
  growth: 42.9% (inactive)
SF-268 CNS
  growth: 51.5% (inactive)
SF-295 CNS
  growth: 69.7% (inactive)
SF-539 CNS
  growth: -23.3% (active)
UACC-257 melanoma
  growth: 97.2% (inactive)
M14 melanoma
  growth: 73.6% (inactive)

## CC(=O)Oc1ccc(Cl)cc1CN(C(C)=O)C1CCCCC1
NCI-H23 lung
  growth: 116% (inactive)
NCI-H226 lung
  growth: 96.3% (inactive)
NCI-H322M lung
  growth: 101% (inactive)
HOP-62 NSCLC
  growth: 102% (inactive)
NCI-H460 lung
  growth: 114% (inactive)
HOP-92 NSCLC
  growth: 83.4% (inactive)
NCI-H522 lung
  growth: 88.2% (inactive)
A549/ATCC NSCLC
  growth: 106% (inactive)
786-0 renal
  growth: 90% (inactive)
COLO 205 colon
  growth: 104% (inactive)
DU-145 prostate
  growth: 125% (inactive)
MALME-3M melanoma
  growth: 111% (inactive)
MDA-MB-231 breast
  growth: 105% (inactive)
RXF 393 renal
  growth: 101% (inactive)
SF-268 CNS
  growth: 100% (inactive)
SF-539 CNS
  growth: 111% (inactive)
UACC-257 melanoma
  growth: 81.3% (inactive)
M14 melanoma
  growth: 109% (inactive)

## COc1ccc(SC2c3cc(OC)c(OC)cc3Oc3nc(N)c(C#N)c(N)c32)cc1 (configuration not stated)
NCI-H23 lung
  growth: -60.9% (active)
NCI-H226 lung
  growth: -70.9% (active)
NCI-H322M lung
  growth: -95% (active)
HOP-62 NSCLC
  growth: -42.1% (active)
NCI-H460 lung
  growth: -70% (active)
HOP-92 NSCLC
  growth: -19.9% (active)
NCI-H522 lung
  growth: -72.5% (active)
A549/ATCC NSCLC
  growth: -51.7% (active)
786-0 renal
  growth: -82.6% (active)
COLO 205 colon
  growth: -79% (active)
DU-145 prostate
  growth: -82.8% (active)
MALME-3M melanoma
  growth: -68.9% (active)
MDA-MB-231 breast
  growth: -67.5% (active)
RXF 393 renal
  growth: -79.5% (active)
SF-268 CNS
  growth: -61.8% (active)
SF-295 CNS
  growth: -69.5% (active)
SF-539 CNS
  growth: -96.6% (active)
UACC-257 melanoma
  growth: -43% (active)
M14 melanoma
  growth: -87.2% (active)

## CCN1CCN(c2nc(NCCCNc3ccnc4cc(Cl)ccc34)c3ccccc3n2)CC1
NCI-H23 lung
  growth: 64.3% (inactive)
NCI-H226 lung
  growth: 60.4% (inactive)
NCI-H322M lung
  growth: 45.4% (inactive)
HOP-62 NSCLC
  growth: 32.4% (inactive)
NCI-H460 lung
  growth: 16.3% (inactive)
HOP-92 NSCLC
  growth: 64.9% (inactive)
NCI-H522 lung
  growth: -21.5% (active)
A549/ATCC NSCLC
  growth: 18.8% (inactive)
786-0 renal
  growth: 30.7% (inactive)
COLO 205 colon
  growth: -22.9% (active)
DU-145 prostate
  growth: 39.5% (inactive)
MALME-3M melanoma
  growth: -73.5% (active)
MDA-MB-231 breast
  growth: -10.8% (active)
RXF 393 renal
  growth: 5.38% (active)
SF-268 CNS
  growth: 55.1% (inactive)
SF-295 CNS
  growth: 22.7% (inactive)
SF-539 CNS
  growth: -74.4% (active)
UACC-257 melanoma
  growth: -82.8% (active)
M14 melanoma
  growth: -87% (active)

## CCNC(=O)Oc1ccc(/C(=C(\C)c2ccc(Cl)cc2)c2ccc(OCCN(CC)CC)cc2)cc1
NCI-H23 lung
  growth: 65.6% (inactive)
NCI-H226 lung
  growth: 76.7% (inactive)
NCI-H322M lung
  growth: 68.7% (inactive)
HOP-62 NSCLC
  growth: 54.6% (inactive)
NCI-H460 lung
  growth: 7.6% (active)
HOP-92 NSCLC
  growth: 57.9% (inactive)
NCI-H522 lung
  growth: 55.4% (inactive)
A549/ATCC NSCLC
  growth: 45.8% (inactive)
786-0 renal
  growth: 24.7% (inactive)
COLO 205 colon
  growth: -57.8% (active)
DU-145 prostate
  growth: 67.6% (inactive)
MALME-3M melanoma
  growth: -50.6% (active)
MDA-MB-231 breast
  growth: 44.3% (inactive)
RXF 393 renal
  growth: 31.4% (inactive)
SF-268 CNS
  growth: 51.7% (inactive)
SF-295 CNS
  growth: 21.3% (inactive)
SF-539 CNS
  growth: 58.2% (inactive)
UACC-257 melanoma
  growth: -54.9% (active)
M14 melanoma
  growth: -63.3% (active)

## Cc1cc2nc3[nH]c4ccccc4c3nc2cc1C
NCI-H23 lung
  growth: 99.6% (inactive)
NCI-H226 lung
  growth: 96.1% (inactive)
NCI-H322M lung
  growth: 98.7% (inactive)
HOP-62 NSCLC
  growth: 94.2% (inactive)
NCI-H460 lung
  growth: 93.8% (inactive)
HOP-92 NSCLC
  growth: 67.2% (inactive)
NCI-H522 lung
  growth: 94% (inactive)
A549/ATCC NSCLC
  growth: 87.2% (inactive)
786-0 renal
  growth: 79.3% (inactive)
COLO 205 colon
  growth: 88% (inactive)
DU-145 prostate
  growth: 79.4% (inactive)
MALME-3M melanoma
  growth: 76.6% (inactive)
MDA-MB-231 breast
  growth: 64.4% (inactive)
SF-268 CNS
  growth: 74.6% (inactive)
SF-295 CNS
  growth: 102% (inactive)
SF-539 CNS
  growth: 70.7% (inactive)
M14 melanoma
  growth: 101% (inactive)

## c1ccc2[nH]c(-c3ccc(Nc4nc(N5CCCC5)nc5[nH]ncc45)cc3)nc2c1
NCI-H23 lung
  growth: -11.3% (active)
NCI-H226 lung
  growth: 98.9% (inactive)
NCI-H322M lung
  growth: 6.53% (active)
HOP-62 NSCLC
  growth: -36.6% (active)
NCI-H460 lung
  growth: -44.3% (active)
HOP-92 NSCLC
  growth: -56.4% (active)
NCI-H522 lung
  growth: -54.7% (active)
A549/ATCC NSCLC
  growth: -42.4% (active)
786-0 renal
  growth: -92.4% (active)
COLO 205 colon
  growth: -75.9% (active)
DU-145 prostate
  growth: -6.9% (active)
MALME-3M melanoma
  growth: -71.5% (active)
MDA-MB-231 breast
  growth: -48.5% (active)
RXF 393 renal
  growth: -81.5% (active)
SF-268 CNS
  growth: -7.79% (active)
SF-295 CNS
  growth: -63.3% (active)
SF-539 CNS
  growth: -68.1% (active)
UACC-257 melanoma
  growth: -90.5% (active)
M14 melanoma
  growth: -78% (active)
